Results reported in PubChem BioAssay (NCI).
About 83,000 compounds went through this panel and 20% of them were active in at least one assay; those are over-represented in the sample as a whole.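 48-hour exposure, single concentration, 96-well plates; percent growth endpoint where 0 means no net growth. Active: below 10.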 Unmarked numbers belong to inactive results. Calls of active or inactive are those of the source.

How the values were obtained:
Assay in all cases: NCI-60 one-dose screen, 48 h (100 = growth as untreated, 0 = no growth, -100 = all killed)
Conditions in all cases: 10 µM unless noted
SR leukemia = test system: SR leukemia
RPMI-8226 leukemia = test system: RPMI-8226 leukemia
OVCAR-8 ovarian = test system: OVCAR-8 ovarian
OVCAR-5 ovarian = test system: OVCAR-5 ovarian
OVCAR-4 ovarian = test system: OVCAR-4 ovarian
SK-OV-3 ovarian = test system: SK-OV-3 ovarian
IGROV1 ovarian = test system: IGROV1 ovarian
OVCAR-3 ovarian = test system: OVCAR-3 ovarian
HS 578T breast = test system: HS 578T breast
NCI/ADR-RES ovarian = test system: NCI/ADR-RES ovarian
T-47D breast = test system: T-47D breast
BT-549 breast = test system: BT-549 breast
MDA-MB-435 melanoma = test system: MDA-MB-435 melanoma
SW-620 colon = test system: SW-620 colon
MCF7 breast = test system: MCF7 breast
HCT-116 colon = test system: HCT-116 colon
HCC-2998 colon = test system: HCC-2998 colon
KM12 colon = test system: KM12 colon

Row | SMILES | growth (SR leukemia) | growth (RPMI-8226 leukemia) | growth (OVCAR-8 ovarian) | growth (OVCAR-5 ovarian) | growth (OVCAR-4 ovarian) | growth (SK-OV-3 ovarian) | growth (IGROV1 ovarian) | growth (OVCAR-3 ovarian) | growth (HS 578T breast) | growth (NCI/ADR-RES ovarian) | growth (T-47D breast) | growth (BT-549 breast) | growth (MDA-MB-435 melanoma) | growth (SW-620 colon) | growth (MCF7 breast) | growth (HCT-116 colon) | growth (HCC-2998 colon) | growth (KM12 colon)
1 | Clc1nccc2c(-c3csc(-c4c[nH]c5ccccc45)n3)c[nH]c12 | 11.3% | 51.4% | 56.5% | 107% | 68.9% | 58.8% | 68.6% | 68.6% | 45.2% | 53.1% | 37% | 65.7% | 53.9% | 7.87% (active) | 49.6% | 39.7% | 63.7% | 47.5%
2 | O=C1/C(=C/c2ccc(C(F)(F)F)cc2)COc2ccc(O)c(O)c21 | 3.77% (active) | -13.8% (active) | 9.3% (active) | -34.1% (active) | 24.8% | 81.6% | -49.6% (active) | -84.6% (active) | 10.4% | -11.6% (active) | -36.8% (active) | 10.9% | -5.38% (active) | -46% (active) | 4.91% (active) | -35.5% (active) | -39.2% (active) | -31.3% (active)
3 | C=C(CN1CC=CCC1)[C@@H]1CC[C@]2(CO)CC[C@]3(C)[C@H](CC[C@@H]4[C@@]5(C)CC[C@H](O)C(C)(C)[C@@H]5CC[C@]43C)[C@@H]12 | 76.9% | 88% | 101% | 109% | 92.8% | 107% | 107% | 102% | 95.3% | 90.1% | 87.6% | 105% | 105% | 106% | 88.7% | 94.4% | 116% | 107%
4 | COc1ccc2[nH]cc(-c3nc(-c4cn(C)c5ccncc45)cs3)c2c1 | -11.2% (active) | -40.3% (active) | -9.37% (active) | 103% | 24.1% | 112% | -38.5% (active) | 117% | 101% | 62.1% | 92.1% | 85.1% | 64.7% | -56.9% (active) | -39.4% (active) | -83.8% (active) | -38.9% (active) | -31.8% (active)
5 | CCOc1ccc(NC(=O)c2cc(OC)c(OC)c(OC)c2)cc1 | 24.7% | 27% | 49.5% | 94% | 65% | 40.6% | 53.1% | -3.43% (active) | 26.8% | 11.5% | 37.2% | 44.5% | -10.9% (active) | 31.6% | 20.8% | 18% | 55.5% | 22.8%
6 | CC1(C)CCC(S(=O)(=O)c2ccc3c(c2)/C(=N\O)c2cc(S(=O)(=O)N4CCN(c5ccc(F)cc5O)CC4)ccc2-3)CC1 | -48.5% (active) | -45.9% (active) | -71.7% (active) | -69.3% (active) | -94% (active) | -98.5% (active) | -38.4% (active) | -83.4% (active) | -54.1% (active) | -3.41% (active) | -90.6% (active) | -86.7% (active) | -92.3% (active) | -81.5% (active) | -67.9% (active) | -96.6% (active) | -92.1% (active) | -90.3% (active)
7 | CCC/C(=N\NC(N)=O)C(OC)OC | 120% | 121% | 98.6% | 97.1% | 89% | 116% | 123% | 104% | 125% | 99.6% | 114% | 110% | 110% | 110% | 90.8% | 102% | 99.3% | 97.7%
8 | O=C(Nc1ccccc1)c1sc(-c2ccccc2)cc1O | 70.4% | 74.4% | 119% | 94.2% | 90.9% | 106% | 92.5% | 84.1% | 92% | 93.4% | 101% | 95.8% | 90% | 102% | 78.9% | 96.5% | 101% | 85.1%
9 | CC[C@]12C=CCN3CC[C@@]4(c5ccc(OC)cc5N(C)[C@H]4[C@@](O)(C(=O)OC)[C@@H]1OC(=O)CCCN1CCOCC1)[C@@H]32 | 111% | 96.2% | 104% | 114% | 108% | 111% | 112% | 108% | 107% | 106% | 106% | 105% | 100% | 105% | 103% | 101% | 109% | 107%
10 | COC1=CC(c2ccc[nH]2)=N/C1=C\c1[nH]c(C)c(CC(=O)OCc2ccccc2)c1C | -25.5% (active) | -41.1% (active) | 9.46% (active) | 9.74% (active) | 10.5% | 11% | -3.67% (active) | -49.5% (active) | -6.47% (active) | 1.3% (active) | -28.6% (active) | -1.22% (active) | -21.3% (active) | -6.46% (active) | 4.14% (active) | -35% (active) | 13.4% | -9.28% (active)
11 | COc1ccc2c(c1)c(-c1ccc(-c3cn(C)c4ccc(OC)cc34)[nH]1)cn2C | -10.7% (active) | 2.15% (active) | 7.19% (active) | 30.9% | -40.3% (active) | 50.9% | 23.1% | -42% (active) | -13% (active) | 3.06% (active) | -51.2% (active) | -28.1% (active) | 41.8% | -48.6% (active) | 38.9% | 4.08% (active) | -3.55% (active) | 9.21% (active)
12 | CC(=O)c1c(Nc2ccc(F)c(F)c2F)[nH]c2c(F)cc(F)cc2c1=O | 8.21% (active) | -10.6% (active) | 5.38% (active) | 12.8% | 12.1% | -4.26% (active) | 16.2% | 7.99% (active) | 4.13% (active) | 1.67% (active) | -14.3% (active) | 2.13% (active) | -14.4% (active) | 7.98% (active) | 0.843% (active) | 3.09% (active) | 7.96% (active) | 2.32% (active)
13 | C/C(=N\O)C(=O)NCCCCCC(=O)Nc1ccccc1 | 104% | 106% | 96.2% | 106% | 103% | 102% | 111% | 109% | 114% | 103% | 86.5% | 88.6% | 101% | 104% | 95.1% | 100% | 101% | 103%
14 | COc1ccc2nc(Cl)c(/C=C/C(=O)c3ccc(NC(=O)CSc4nnc(-c5ccc(Cl)c(Cl)c5)n4-c4ccccc4)cc3)cc2c1 | 98.6% | 62% | 92.1% | 102% | 103% | 91.4% | 76.3% | 105% | 89.3% | 102% | 83.5% | 80% | 95.6% | 92.3% | 82.5% | 68.6% | 105% | 98.4%
15 | Cc1ccc(C)n1/C=C/n1c(C)ccc1C | 122% | 78.6% | 99.3% | 101% | 98.4% | 100% | 16.2% | 146% | 113% | 92.4% | 90.5% | 91% | 91.9% | 110% | 106% | 104% | 95% | 109%
16 | N#Cc1c(-c2ccccc2)cc(-c2ccccc2)n(CCCC(=O)NO)c1=O | 7.72% (active) | 11.3% | 12.5% | 28.9% | 29.6% | 36.1% | 25.4% | 8.36% (active) | 19.7% | -5.36% (active) | 18.7% | 53.9% | -12.4% (active) | 17.3% | 22.5% | 7.06% (active) | 47.4% | 24.9%
17 | O=C(CN1C(=O)NC2NC(=O)NC21)N/N=C/c1ccc(Cl)cc1Cl (stereo not given) | 109% | 104% | 109% | 105% | 103% | 102% | 103% | 104% | 103% | 104% | 110% | 98.9% | 102% | 104% | 98% | 101% | 110% | 105%
18 | CCN=C1C=CC(=C(c2ccc(N(C)C)cc2)c2ccc(N(C)C)cc2)c2ccccc21 | 3.56% (active) | -22.9% (active) | -8.37% (active) | 4.09% (active) | 16.3% | -35.2% (active) | -7.04% (active) | -60.9% (active) | -29.8% (active) | 12.3% | -22.8% (active) | -35.2% (active) | -35.2% (active) | -9.44% (active) | -9.8% (active) | -51.6% (active) | -40.8% (active) | -86.1% (active)
19 | Cc1cccc(-n2c(C)nc3ccc(N4CCCNC4=O)cc3c2=O)c1 | 98% | 104% | 99.5% | 112% | 99.3% | 114% | 111% | 107% | 111% | 103% | 103% | 108% | 104% | 104% | 97.8% | 102% | 109% | 111%
20 | CCN(CCO)CC(C)Nc1ccc([N+](=O)[O-])c2sc3ccccc3c(=O)c12 (stereo not given) | 13% | 40.9% | 26.2% | 57.7% | 43.7% | 45.6% | -11.3% (active) | 49.1% | 26.8% | 37.2% | 39.9% | 58.9% | 23.5% | 18.6% | 13.1% | 11.8% | 38.6% | 37.9%
